# Data taken from the supplement of paper PMC6555819.
# How the values were obtained:
# Test in all cases: PBM binding z-score (relative to random genomic background probes); higher = stronger binding; sequences stand for … in GC…GCGATTGACAGCGTAGAATGAAGG
# [1] = system: FXR:RXRa (NR concentration 270 nM, RXRa partner concentration 90 nM)
# How it was run: (§1)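 Ligand-free nuclear receptor dimers were applied to custom Agilent 4×180K protein-binding microarrays whose double-stranded probes carried direct-repeat seeds, single-nucleotide variants, half-site ablations and random human genomic background sequences in 34-nt variable regions. Incubation lasted 1 h. Binding z-scores were computed against the random background probes from regression-normalized fluorescence.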
# [2] = system: LXRa:RXRa (NR concentration 270 nM, RXRa partner concentration 90 nM)
# How it was run: as §1
# [3] = system: LXRa homodimer (NR concentration 270 nM)
# How it was run: as §1
# [4] = system: LXRb:RXRa (NR concentration 270 nM, RXRa partner concentration 90 nM)
# How it was run: as §1
# [5] = system: LXRb homodimer (NR concentration 270 nM)
# How it was run: as §1
# [6] = system: PPARa:RXRa (NR concentration 270 nM, RXRa partner concentration 90 nM)
# How it was run: as §1
# [7] = system: PPARg:RXRa (NR concentration 180 nM, RXRa partner concentration 90 nM)
# How it was run: as §1
# [8] = system: PPARg:RXRa 270nM:90nM, anti-RXR (NR concentration 270 nM, RXRa partner concentration 90 nM)
# How it was run: as §1
# [9] = system: PPARg:RXRa 30nM:10nM, anti-RXR (NR concentration 30 nM, RXRa partner concentration 10 nM)
# How it was run: as §1
# [10] = system: PPARg:RXRa 90nM:30nM, anti-RXR (NR concentration 90 nM, RXRa partner concentration 30 nM)
# How it was run: as §1
# [11] = system: PPARg:RXRa DBDmut IVT, anti-RXR (DBD mutation: RXRa K156A/R161A, NR concentration 270 nM, RXRa partner concentration 90 nM)
# How it was run: as §1
# [12] = system: PPARg:RXRa IVT, anti-PPARg (NR concentration 270 nM, RXRa partner concentration 90 nM)
# How it was run: as §1
# [13] = system: PPARg DBDmut:RXRa IVT, anti-PPARg (DBD mutation: PPARg1 K132A/R137A, NR concentration 270 nM, RXRa partner concentration 90 nM)
# How it was run: as §1
# [14] = system: PPARg DBDmut IVT, anti-PPARg (DBD mutation: PPARg1 K132A/R137A, NR concentration 270 nM)
# How it was run: as §1
# [15] = system: PPARg homodimer (NR concentration 180 nM)
# How it was run: as §1
# [16] = system: PXR:RXRa (NR concentration 270 nM, RXRa partner concentration 90 nM)
# How it was run: as §1
# [17] = system: PXR homodimer (NR concentration 270 nM)
# How it was run: as §1
# [18] = system: RARa:RXR (NR concentration 270 nM, RXRa partner concentration 90 nM)
# How it was run: as §1
# [19] = system: RARa homodimer (NR concentration 270 nM)
# How it was run: as §1
# [20] = system: RARb:RXRa (NR concentration 270 nM, RXRa partner concentration 90 nM)
# How it was run: as §1
Sequence,PBM binding z-score [1],PBM binding z-score [2],PBM binding z-score [3],PBM binding z-score [4],PBM binding z-score [5],PBM binding z-score [6],PBM binding z-score [7],PBM binding z-score [8],PBM binding z-score [9],PBM binding z-score [10],PBM binding z-score [11],PBM binding z-score [12],PBM binding z-score [13],PBM binding z-score [14],PBM binding z-score [15],PBM binding z-score [16],PBM binding z-score [17],PBM binding z-score [18],PBM binding z-score [19],PBM binding z-score [20]
CGAACTAGGTCTGAACAGGACAGTGAAGGATGAT,-0.499,-0.813,-0.618,-0.891,-0.912,-0.134,0.652,-0.276,-0.221,-0.128,1.88,0.996,-0.255,-0.111,-0.44,-0.688,-0.469,-0.635,-0.454,-0.192
TCGAGTAGGTTACCACTGGGGCATTCAGCTTTCT,-0.222,0.889,-0.872,0.314,-0.76,1.04,0.354,1.12,0.971,0.965,3.33,3.37,0.26,0.143,-0.498,-0.159,-1.14,0.0985,-0.786,0.833
CGTCAAAGTTGAAGGTAACGTAACAGAAAGCAGC,-0.11,-0.00279,-0.157,0.207,-0.458,1.02,0.813,1.01,0.188,0.76,0.274,0.441,0.243,0.266,0.228,0.242,-0.121,0.656,0.1,1.64
TCATATAGGTAATACAGGTGAAGGTCGGCATCTA,1.22,1.34,0.87,1.02,0.522,2.28,1.83,3.03,4.02,3.78,4.61,3.61,1.2,1.45,1.83,1.16,0.89,1.69,2.17,1.22
CCTAGTTGGTCAAGGTCACCCACGCTATAGGTAC,4.05,3.51,2.14,3.51,0.583,4.14,2.93,3.43,1.1,2.35,1.97,3.64,0.717,1.37,4.86,4.16,2.4,4.82,3.27,4.16
ATCTCTAGGTAACAAGTTCAGTGAGAGAGAGGAC,0.938,0.818,0.556,0.613,1.01,1.54,1.41,2.15,0.897,1.64,3.21,3.22,1.3,1.5,1.39,1.73,1.77,0.827,1.3,1.75
TCATATAGGTAAAAGGTGAAATTCGGTGTGGTAA,2.42,1.99,0.471,2.11,0.332,5.49,8.93,8.13,8.19,8.89,5.31,5.24,2.68,1.94,2.68,1.62,1.11,2.81,1.72,1.89
AAATGTAGGTTATCGGGTCATTCAGTTTGCGCAT,3.38,3.09,1.81,2.9,0.806,5.21,7.59,6.43,4.76,6.15,8.08,7.95,2.76,1.48,3,3.87,7.01,3.72,1.36,2.68
CCAGACAGATGAGAAGGTAACTCAGCCTCGATTA,-0.147,-0.0249,0.532,-0.254,-0.206,-0.358,0.455,-0.402,-0.157,-0.366,0.125,-0.374,0.361,-0.388,1.08,-0.297,0.323,-0.00624,1.43,-0.0941
CCTTACGGTTCAAGGTTATAGCACGGGTGGTACG,2.11,1.96,0.742,1.66,0.441,2.53,0.899,1.18,0.229,0.767,-0.682,0.211,0.502,-0.14,1.49,2.28,1.34,2.24,1.14,1.73
TGAATGAGGTTATAAGATCAGGGAACGTTGCAAA,1.18,1.31,-0.538,0.8,-0.0754,2.61,1.22,1.75,0.754,1.38,1.08,1.54,0.481,0.281,-0.132,0.601,-0.261,1.25,0.0131,1
ATCTCTAGGTAAAGATAGTTCTGTGAATGCAAAT,0.34,0.239,-0.054,0.231,0.796,0.344,0.505,0.243,0.378,0.389,2.5,1.5,0.815,1.19,0.736,0.067,0.184,0.347,0.978,0.117
CGTCCAAGGTCAATGCTGGGTCAGTGAAAGCATT,6.49,4.95,0.942,3.75,0.628,5.14,3.82,4.53,1.09,3.07,3.06,3.71,-0.934,-0.907,4.17,4.66,1.2,5.52,0.99,5.31
GCGACTGGGGCATCAGCAGGTTACCATTACTTAA,-0.552,-0.326,-0.0382,0.719,-1.11,0.893,0.716,0.73,-0.277,0.0982,3.98,3.38,-0.628,-0.712,0.00295,-0.132,-0.395,0.221,-0.0866,0.832
